Assay outcomes from PubChem BioAssay.
ALDH1A1 inh: blocks purified human ALDH1A1 activity. P00352. Purified ALDH1A1, NADH fluorescence, propionaldehyde substrate. Potency, µM (titrated, usually from 75.3 µM), for inactives: at the highest dose activity, negative = inhibition, usual class: inhibitors. hit rate 7.3% among 220,000. AID 1030;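 note: potency is the fitted concentration of half-maximal effect; plate controls were no enzyme wells and a reference inhibitor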
HPGD block: blocks human HPGD enzyme activity; P15428; Potency, µM, for the others: at the top dose activity change, negative = inhibition, most hits filed as inhibitors; hit rate 4.3% among 150,000; purified HPGD, NADH fluorescence kinetic, PGE2 substrate; AID 894; note: potency is the fitted concentration of half-maximal effect
Target sequence (P15428 whole entry, looked up): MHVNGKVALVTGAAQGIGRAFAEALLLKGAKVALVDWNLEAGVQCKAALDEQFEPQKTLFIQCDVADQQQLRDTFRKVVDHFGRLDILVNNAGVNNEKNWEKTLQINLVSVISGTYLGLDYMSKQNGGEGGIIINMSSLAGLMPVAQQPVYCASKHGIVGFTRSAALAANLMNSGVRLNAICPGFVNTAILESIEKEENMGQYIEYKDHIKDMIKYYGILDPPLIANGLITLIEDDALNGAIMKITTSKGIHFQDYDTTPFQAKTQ
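20 nM HPGD preincubated 15 min at room temperature with compound in 50 mM Tris-HCl pH 8, 0.01% Tween 20. Started with 1 mM NAD+ and 30 uM prostaglandin E2; NADH fluorescence (360/450 nm) read 5 times over 30-s intervals, last minus first.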
ALOX12 inhib: 12-hLO (ALOX12) enzyme inhibition | AID 1452 | Potency, µM (top dose mostly 57.1 µM), inactives show at the highest dose activity change, negative = inhibition, most hits filed as inhibitors | purified 12-hLO, xylenol orange hydroperoxide absorbance | P18054 | hit rate 0.12% among 150,000; active = well fitted inhibition curve with a large enough effect; inconclusive = small, poorly fitted or top-dose-only effect; note: potency is the fitted concentration of half-maximal effect; nearly all actives have a fitted effect of over 55% in size
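Purified human 12hLO (150 nM final) was preincubated with compounds for 15 min at room temperature in 25 mM Hepes pH 7.0, 0.01% Triton X-100, then reacted with 40 uM arachidonic acid for 30 min. Hydroperoxide was detected with ferrous iron/xylenol orange.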
PNC assembly inh: blocks assembly of the perinucleolar compartment; PC3M PTB-GFP, PNC prevalence imaging, 16 h; active compounds read low; activity change (PNC), negative = inhibition, % at 10 µM; AID 2417; hit rate 3.1% among 140,000;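 active = readout at or below -70, meaning at least 70% loss of cells showing the perinucleolar compartment, a nuclear body marking cancer cells; inconclusive = readout between -30 and a set limit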;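 note: plate controls were DMSO wells for no effect and camptothecin positive control wells for full effect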
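Compounds are pinned in duplicate onto adhered PC3M cells stably expressing GFP-tagged PTB and incubated 16 h at 37 C. Cells are then fixed, nuclei stained with Hoechst, and PNC-positive cells counted.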
Lamin A splicing: LMNA splicing modulation; HeLa LMNA splicing GFP/RFP minigene ratio, 48 h; Potency, µM (highest dose often 46.1 µM), without a hit: at the highest dose ratio change, negative = inhibition, hits mostly inhibitors; hit rate 0.01% among 200,000; AID 1487; active = well fitted inhibition curve with a large enough effect in the signal ratio, with a control signal flat, not every such curve was filed as active; inconclusive = small, poorly fitted or top-dose-only effect, or effect the other way, or a change in a side signal; the % refers to the signal ratio; note: potency is the fitted concentration of half-maximal effect
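S3 HeLa stable clones carrying a lamin A-EGFP splicing minigene plus DsRed2 were seeded at 600 cells/well in Opti-MEM with 2% FBS, pin-dosed and incubated 48 h at 37°C. Acumen cytometry (488 nm) gave the GFP/RFP total-intensity ratio.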
Numbers without * were called inactive; [ ] = another dose, or the depositor's remark. Hits are enriched below; roughly 10% of the tested compounds scored in any of these assays. Unless noted, calls come from the whole dose curve; as a rule, active = well fitted inhibition curve with a large enough effect (not every such curve was filed as active); inconclusive = small, poorly fitted or top-dose-only effect, or another doubt; inactive = no such curve, though single readings can be large or run the other way. Unless noted, % is set by controls: 0 for no effect and ±100 for the full control effect.

Screening CC1(c2ccccc2)NC(=S)N2C1NC(=S)N2c1ccccc1 (configuration not stated) returned ALDH1A1 inh 31.6µM*, HPGD block -1.7%, ALOX12 inhib -7.9%, PNC assembly inh inconclusive and Lamin A splicing 15.2%.
Screening CN(C)S(=O)(=O)c1cccc(C(=O)NCc2ccco2)c1 returned ALDH1A1 inh inconclusive, HPGD block -0.8%, ALOX12 inhib 0.0%, PNC assembly inh -20.2 and Lamin A splicing 2.3%.
For COC(=O)C1C2CC3c4[nH]c5cc(OC)ccc5c4CCN3CC2CC(OC(=O)c2cc(OC)c(OC)c(OC)c2)C1OC (configuration not stated) the results were ALDH1A1 inh -8.9%, HPGD block -9.2% and ALOX12 inhib -18.3%.
Screening O=C(Nc1nncs1)c1ccc(S(=O)(=O)c2ccccc2)cc1 returned ALDH1A1 inh 2.0%, HPGD block -12.2%, ALOX12 inhib 2.2%, PNC assembly inh -116.6* and Lamin A splicing -8.4%.
For CCc1ccc(CNC(=O)C2Cc3cc(S(=O)(=O)N4CCCCCC4)ccc3N2C(C)=O)cc1 (configuration not stated) the results were Lamin A splicing 6.4%[46 µM].
CC(=O)OCOC(c1ccc2ccccc2c1)P(=O)(OCOC(C)=O)OCOC(C)=O (configuration not stated) was read as ALDH1A1 inh 2.0%.
CN(C)/C=N/c1cnc(C(=O)c2ccc(Cl)cc2)n1C was read as ALDH1A1 inh -1.0%, HPGD block 15.8µM*, ALOX12 inhib -3.1%, PNC assembly inh 9.0 and Lamin A splicing 2.6%.
For Cc1ccc(O)c(C=Nc2cc(C)ccc2O)c1 the results were ALDH1A1 inh -4.1%, HPGD block -16.4%, ALOX12 inhib -11.6%, PNC assembly inh inconclusive and Lamin A splicing inconclusive.
CCOc1ccccc1-c1ccc(C(=O)O)o1 was read as ALDH1A1 inh inconclusive, HPGD block inconclusive and ALOX12 inhib -2.7%[0.00818 µM].
CCCCNC(=S)NNC(=O)c1csc(C)c1CC was read as ALDH1A1 inh 3.8%, HPGD block -18.3%, ALOX12 inhib -3.7%, PNC assembly inh 49.8 and Lamin A splicing inconclusive.
Cc1ccc2nc(CN3CCN(S(=O)(=O)c4ccc(F)cc4)CC3)oc2c1 was read as Lamin A splicing -10.2%[46 µM].
For COc1cc2c(cc1OC)C(c1ccccc1)CN(C)CC2 (configuration not stated) the results were ALDH1A1 inh -7.1%, HPGD block -6.3% and Lamin A splicing -7.2%.
`Cc1ccc(-n2c(N)c(C(=O)NCc3cccnc3)sc2=S)cc1` gave ALDH1A1 inh inconclusive, HPGD block 25.1µM*, ALOX12 inhib -4.9%, PNC assembly inh -6.5 and Lamin A splicing 11.4%.
For O=[N+]([O-])c1cc(Oc2cccnc2)cc([N+](=O)[O-])c1 the results were ALDH1A1 inh -1.2%, HPGD block -9.5%, ALOX12 inhib 0.7%, PNC assembly inh 23.4 and Lamin A splicing inconclusive.
Cc1ccc(-c2nc3c4ccccc4n(CC(=O)N4CCN(c5ccccc5F)CC4)c(=O)n3n2)cc1 was read as Lamin A splicing 7.8%[46 µM].
Screening COc1ccc(Cl)cc1C(=O)NC(=S)Nc1cc(-c2nc3ccccc3[nH]2)ccc1C returned ALDH1A1 inh 3.98µM*, HPGD block -17.4%, ALOX12 inhib -24.9%, PNC assembly inh 9.1 and Lamin A splicing inconclusive.
Screening COc1cccc(C(=O)CN2CCN(S(=O)(=O)c3ccc(Br)cc3)CC2)c1 returned ALDH1A1 inh 11.2µM*, HPGD block -7.5%, ALOX12 inhib -10.8%, PNC assembly inh 0.0 and Lamin A splicing 3.5%.
`Cc1cc(F)ccc1NCC(=O)Nc1ccccc1Br` gave ALDH1A1 inh 28.2µM*, ALOX12 inhib 2.5%, PNC assembly inh 2.7 and Lamin A splicing -2.9%.
For CC(O)CNCCOc1ccccc1-c1ccccc1 (configuration not stated) the results were ALDH1A1 inh 11.2µM*.
Screening C=CCn1c(Cc2cccs2)nnc1SCC(=O)Nc1cccc(OC)c1 returned ALDH1A1 inh -2.3%, HPGD block -4.3%, ALOX12 inhib -7.8%, PNC assembly inh -4.7 and Lamin A splicing 8.0%.
For CC1Cc2ccccc2N1C(=O)CN1CCc2ccccc2C1 (configuration not stated) the results were ALDH1A1 inh inconclusive, ALOX12 inhib -3.5%, PNC assembly inh 17.6 and Lamin A splicing 0.6%.
`O=C(CN1C(=O)CCc2cc(S(=O)(=O)N3CCOCC3)ccc21)NCc1ccc(F)cc1` gave Lamin A splicing 6.4%[46 µM].
`COc1cc(C(=O)N2CCN=C2c2ccccc2)cc(OC)c1OC` gave ALDH1A1 inh -1.0%, HPGD block -11.6%, ALOX12 inhib -0.1%, PNC assembly inh -100.0* and Lamin A splicing 6.2%.
`O=C(NCc1ccccc1)C(c1ccccc1)N(Cc1ccc2c(c1)OCO2)C(=O)Cc1cccs1` (configuration not stated) gave ALDH1A1 inh inconclusive, HPGD block -13.4%, ALOX12 inhib -2.9%, PNC assembly inh -108.4* and Lamin A splicing -13.7%.
Screening Cc1ccc(/C=N/NC(=O)NC2CCCCC2)o1 returned ALDH1A1 inh 3.55µM* and Lamin A splicing 0.8%[46 µM].
Screening O=S1(=O)CC(NCc2ccccc2)C(Nc2ccccc2)C1 (configuration not stated) returned ALDH1A1 inh -2.4%, HPGD block -7.6%, ALOX12 inhib 3.0%, PNC assembly inh -12.7 and Lamin A splicing -6.4%.
`CC(C)CC(=O)NCc1ccc(F)cc1` gave ALDH1A1 inh -5.5%, HPGD block 15.8µM*, ALOX12 inhib 8.8%, PNC assembly inh 51.2 and Lamin A splicing 6.7%.
Screening CCOC(=O)C1=C(NC(=S)NC(=O)c2ccccc2)c2ccccc2CC1(C)CC (configuration not stated) returned ALDH1A1 inh 12.6µM*, HPGD block -5.2%, ALOX12 inhib inconclusive, PNC assembly inh inconclusive and Lamin A splicing inconclusive.
`Cc1cc(=O)c2cccc(Br)c2[nH]1` gave ALDH1A1 inh 9.8%, HPGD block -13.9%, ALOX12 inhib 3.9%, PNC assembly inh -100.0* and Lamin A splicing -6.1%.
For CC1NC(C(=O)O)Cc2c1[nH]c1ccccc21 (configuration not stated) the results were ALDH1A1 inh 2.3%.
`[O-]/C(=C(\C(=S)Nc1ccccc1F)[n+]1ccccc1)c1ccc(-c2ccccc2)cc1` gave ALDH1A1 inh 17.8µM* and Lamin A splicing -17.1%[46 µM].
`Cc1ccc(S(=O)(=O)NCCSc2nnnn2-c2cc(C)ccc2C)cc1` gave ALDH1A1 inh 0.891µM*, HPGD block -4.8%, ALOX12 inhib -26.1%, PNC assembly inh -21.4 and Lamin A splicing inconclusive.
Screening CCOc1cc(/C=N/NC(N)=O)cc(Br)c1OCc1ccccc1F returned ALDH1A1 inh 8.8%, HPGD block 0.4%, ALOX12 inhib 1.1%, PNC assembly inh -92.2* and Lamin A splicing -0.6%.
